Data on 44 compounds can be found in PubChem BioAssay AID1851 (National Center for Advancing Translational Sciences (NCATS), 2009).

“And” between values parts separate entries of the source, which are not always exact repeats. Identical values can stand only once. About 5,800 (36%) of roughly 16,000 compounds were called active. Not shown: some 23% with an inconclusive outcome. Calls come from the whole dose curve; as a rule, active = well fitted curve in the direction sought with a large enough effect; inconclusive = small, poorly fitted or top-dose-only effect, or effect the other way; inactive = no such curve, though single readings can be large or run the other way. Some of the results follow. A structure can be active in one record and inactive in another.
% is set by controls: 0 for no effect and ±100 for the full control effect.

The target in this assay is Cytochrome P450 2C19 (Homo sapiens) (UniProt P33261). Briefly: Cytochrome panel assay with activity outcomes. The following applies: recombinant CYP, pro-luciferin dealkylation, luminescence, p450-cyp2c19; series mostly up to 57.1 µM; activity, negative = inhibition: at the top concentration. The procedure: The P450 gene superfamily is involved in the metabolism and clearance of xenobiotics. This assay used various human CYP P450 isozymes to measure the dealkylation of various pro-luciferin substrates to luciferin. The luciferin is then measured by luminescence after the addition of a luciferase detection reagent. Pro-luciferin substrate concentration in the assay was equal to its KM for its CYP P450 isozyme. Inhibitors and some substrates limit the production of luciferin, and decrease measured luminescence.
Cytochrome P450 2C19 (Homo sapiens), sequence (P33261 whole entry, looked up): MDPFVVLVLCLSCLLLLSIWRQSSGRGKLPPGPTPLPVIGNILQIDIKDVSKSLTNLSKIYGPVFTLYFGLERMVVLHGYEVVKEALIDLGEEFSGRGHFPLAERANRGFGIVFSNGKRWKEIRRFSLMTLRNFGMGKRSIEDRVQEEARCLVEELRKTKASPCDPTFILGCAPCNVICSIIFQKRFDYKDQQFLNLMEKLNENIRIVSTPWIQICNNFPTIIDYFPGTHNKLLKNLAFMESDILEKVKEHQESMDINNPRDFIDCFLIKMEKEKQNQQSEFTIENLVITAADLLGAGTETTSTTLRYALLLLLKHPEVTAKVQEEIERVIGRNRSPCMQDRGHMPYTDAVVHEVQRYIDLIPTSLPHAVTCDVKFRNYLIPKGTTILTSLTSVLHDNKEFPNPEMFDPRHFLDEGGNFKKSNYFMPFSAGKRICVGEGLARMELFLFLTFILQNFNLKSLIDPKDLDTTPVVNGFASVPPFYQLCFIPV
NCGC Assay Protocol Summary:
1, Reagent, 2 uL, Isozyme and Pro-Luciferin
2, Library compounds, 23 nl, 40 uM to 0.24 nM dilution series
3, Controls, 23 nl, Isozyme specific inhibitor
4, Reagent, 2 uL, NADPH regeneration solution
5, Incubation time, 60 min, Isozyme specific temperature
6, Reagent, 4ul, Detection reagent
7, Incubation time, 20 min, Isozyme specific temperature
8, Detection, 1 sec, ViewLux luminescent read
The luciferase-based P450-GloTM Screening Systems were obtained from Promega (Madison, WI) for CYP 1A2 (V9770), CYP 2C9 (V9790), CYP2 C19 (V9880), CYP 2D6 (V9890), and CYP 3A4 Luciferin-PPXE (V9910) and were adapted for 1,536-well microplates and an automated protocol. The control compounds furafylline for 1A2 (F124), sulfaphenazole for CYP 2C9 (S0758), ketoconazole for CYP 2C19 (K1003), quinidine for 2D6 (Q3625), and ketoconazole for 3A4 (K1003) were purchased from Sigma Aldrich (St. Louis, MO). Recombinant P450 enzymes were obtained from baculovirus constructs expressed in insect cells (BD/Gentest).
Medium-binding white solid Kalypsys plates used. Mixtures kept on ice. 1A2: 10 nM 1A2, 100 uM Luc-ME, 100 mM KPO4; 2C9: 10 nM 2C9, 100 uM Luc-H, 25 mM KPO4; 2C19: 5 nM 2C19, 10 uM Luc-H EGE, 50 mM KPO4; 2D6: 5 nM 2D6, 30 uM Luc-ME EGE, 100 mM KPO4; 3A4: 10 nM, 25 uM Luc-PPXE. All amounts are reflected in their final concentration, working concentration is 2x.
NADPH regeneration solution: 1.3 mM NADP+, 3.3 mM glucose-6-phosphate, 3.3 mM MgCl2, 0.4 U/mL glucose-6-phosphate dehydrogenase for all isozymes, 200 mM KPO4 for 3A4. Mixture prepared at RT but kept on ice during automated run.
RT incubation in auxilliary plate hotel for 1A2, 2D6, and 3A4; 37C for 2C9 and 2C19.
Keywords: P450, CYP1A2, CYP2C19, CYP2C9, CYP2D6, CYP3A4, Luciferase, MLSMR, MLSCN, NIH Roadmap, qHTS, NCGC
As for `c1ccc(CN2CC[C@@]3(CCCNC3)C2)cc1`, the “activity, negative = inhibition” value was -44.4% (inactive). The same measure, in the same setting: to `O=C(O)Cc1ccc([N+](=O)[O-])cc1[N+](=O)[O-]` belongs -28.8% [at 11.4 µM] (inactive); to `CC(C)CCC1(CCN)C(=O)NC(=O)NC1=O`, 5.97% [at 11.4 µM] (inactive); to `O=C(Oc1ccccc1)N1CCC2(CCCN(C(c3ccccc3)c3ccccc3)C2)CC1`, 15.4% (inactive). Same read-out and setting: in the case of `CC(=O)[C@@H]1CC[C@@H]2[C@@H]3CCC4=CC(=O)CC[C@@]4(C)[C@H]3CC[C@]21C` it was -32.5% [at 25.6 µM] (inactive); in that of `C[C@@]12CC[C@@H]3[C@H](CCC4=CC(=O)CC[C@]43C)[C@@H]1CC[C@@H]2C(=O)Cn1cnc2c(=S)nc[nH]c21`, -3.21% [at 11.4 µM] (inactive); in that of `CC(=O)OCC1=C(C(=O)[O-])N2C(=O)[C@@H](NC(=O)CCC[C@@H](N)C(=O)[O-])[C@@H]2SC1.[Zn+2]`, -15.5% (inactive). In the case of `CCC[C@@](C)(COC(N)=O)COC(=O)NC(C)C`, the activity, negative = inhibition was -25% [at 25.6 µM] (inactive). Regarding `CCN(CC)C(=O)N[C@H]1C[C@H]2c3cccc4[nH]cc(c34)C[C@@H]2N(C)C1`, the “activity, negative = inhibition” value was -1.43% (inactive). Same read-out and setting: in the case of `O=C(Nc1ccccc1)N1CC[C@@]2(CCCN(C(=O)Oc3ccccc3)C2)C1` it was -42.9% (inactive). `Cc1sc2c(c1C)C(c1ccc(C(C)(C)C)cc1)=NCC(=O)N2CC(=O)Nc1nccs1`: the AC50 is 6.31 µM (active). `CC1(C)[C@@H]2CC[C@]1(C)CN(CCC[N+](C)(C)C)C2`: the activity, negative = inhibition was 6.07% [at 11.4 µM] (inactive). As to `COCCn1c(SCc2nc3sc(C(=O)OC)c(C)c3c(=O)[nH]2)nc2ccccc21`, the AC50 was 0.708 µM (active). For the compound `CC[C@H](C(=O)[C@H](C)[C@H](O)[C@H](C)CCc1ccc(C)c(O)c1C(=O)O)[C@H]1O[C@](CC)([C@@H]2CC[C@@](O)(CC)[C@H](C)O2)C[C@H]1C`, the activity, negative = inhibition is -35.4% [at 25.6 µM] (inactive). Same read-out and setting: in the case of `CCCN1CCC[C@@H]2Cc3nc(N)ncc3C[C@H]21` it was 10.2% (inactive). Consider `CC[C@@]1(O)C(=O)OCc2c1cc1n(c2=O)Cc2cc3ccccc3nc2-1`, for which the AC50 entry is “inactive and 20 µM (active)”. For `CC[C@]1(C2=NCCN2)Cc2ccccc2O1`, the “activity, negative = inhibition” value was -24.5% (inactive). Consider `FC(F)(F)c1nc2ccc(SSc3ccc4nc(C(F)(F)F)[nH]c4c3)cc2[nH]1`, for which the AC50 is 5.01 µM (active). As to `CC(=O)OC1=CC2=CC[C@H]3[C@H]4CCC(=O)[C@@]4(C)CC(=O)[C@]3(S)[C@]2(C)CC1`, the “activity, negative = inhibition” value was -14.8% [at 11.4 µM] (inactive).

Turning to `Oc1ccc([C@H](O)[C@@H]2CCCCN2)cc1O`, the “activity, negative = inhibition” value is 10% [at 11.4 µM] (inactive). Consider `CCc1cc2c(nc1CC)CCN(CC/C(C)=N/OC)C2`, for which the activity, negative = inhibition is 6.29% [at 11.4 µM] (inactive). As for `N#C/C(=C\c1ccc(O)c(O)c1)C(=O)NCCCNC(=O)/C(C#N)=C/c1ccc(O)c(O)c1`, the “activity, negative = inhibition” value is -18.8% (inactive). On to `Cc1nnc2ccc(-c3cccc(C(F)(F)F)c3)nn12`, for which the “activity, negative = inhibition” value was 36.3% (inactive). Same read-out and setting: to `O=S(=O)(NCCO)c1cc[c]([Sb](=[O])([OH])[OH])cc1` belongs 14.4% [at 11.4 µM] (inactive). Consider `C[C@]12CC[C@H]3c4ccc(O)cc4CC[C@@H]3[C@H]1CC[C@@H]2OC(=O)CCc1ccccc1`, for which the activity, negative = inhibition was -66% [at 11.4 µM] (inactive). As to `CN(N=O)C(=O)N[C@H]1C(O)OC(CO)[C@@H](O)[C@H]1O` (some centres undefined), the AC50 is 7.94 µM (active). Regarding `CC(C)C(=O)CP(=O)(O)O`, the activity, negative = inhibition was 8.85% [at 11.4 µM] (inactive). The same measure, in the same setting: in the case of `CCC1=C(C[C@H]2NCCc3ccccc32)C[C@@H]2c3cc(OC)c(OC)cc3CCN2C1` it was -23.2% [at 11.4 µM] (inactive). For the compound `CCOP(=O)(OCC)c1nc(/C=C/c2ccccc2)oc1NCc1ccccc1`, the concentration at half-maximal activity (AC50) was 2.24 µM (active).

With `CCS(=O)(=O)Nc1cccc(C(=C2CCCCC2)c2cnc[nH]2)c1`, the AC50 was 0.00794 µM (active). Regarding `COC(=O)c1[nH]c2ccc(Br)cc2c1NC(=O)Oc1ccccc1`, the AC50 (in general, the midpoint of the concentration-response curve, whichever way the signal moves) was 11.2 µM (active).

Regarding `CCCN[C@@H]1CCc2c(OC)cccc2[C@@H]1C`, the “activity, negative = inhibition” value was -33.5% (inactive). Still for that read-out and setting: to `CCNC[C@H](O)c1cccc(O)c1` belongs -8.41% [at 25.6 µM] (inactive); to `O=c1cc(-c2ccc(O)c(O)c2)oc2cc(O)cc(O)c12`, -40.2% [at 25.6 µM] (inactive); to `Cc1c([C@@H](C)[C@H]2NC[C@H](C)C[C@@H]2O)ccc2c1C[C@@H]1[C@H]2CC=C2C[C@@H](O)CC[C@@]21C`, 26.3% [at 11.4 µM] (inactive).

As for `c1cc(CN2CC3(CCNCC3)C2)ccn1`, the “activity, negative = inhibition” value is -40.1% (inactive). The same measure, in the same setting: to `C[C@@]12CC[C@@H]3[C@H](CCC4=CC(=O)CC[C@]43C)[C@@H]1CC[C@@H]2C(=O)COS(=O)(=O)c1ccc(Br)cc1` belongs -21.8% [at 11.4 µM] (inactive); to `Nc1nnnn1CCO`, 28.1% [at 11.4 µM] (inactive). On the same count and under the same terms, to `C[C@@]12CC[C@H](O[C@@H]3O[C@H](CO)[C@@H](O)[C@H](O)[C@@H]3O)C[C@@H]1CC[C@H]1[C@H]2CC[C@@]2(C)[C@@H](C3=CCOC3=O)CC[C@]12O` belongs 22.6% [at 11.4 µM] (inactive); to `Cc1nc(N)sc1CCN`, -29.1% (inactive). `O=P(c1ccccc1)(c1ccccc1)N1CC2(CC2)CC(O)(c2ccccc2)C1` (centres undefined): the “activity, negative = inhibition” value is -42.2% (inactive). For `N[C@@H](Cc1ccccc1)P(=O)(O)O`, the activity, negative = inhibition is -2.53% [at 11.4 µM] (inactive). For `NC[C@@H](Cc1ccccc1)P(=O)(O)O`, the activity, negative = inhibition is -0.815% [at 11.4 µM] (inactive).

In the case of `O=C(O)CN1C(=O)CN=C(c2ccccn2)c2cc(Cl)ccc21`, the activity, negative = inhibition was 33.4% [at 11.4 µM] (inactive).
